Experimental data taken from PubChem BioAssay AID1159580 (chemical genetic matrix, 2015).
Values joined by “and” are separate entries in the source; they are usually repeats but may differ in a detail not shown here. Identical values can stand only once. In all, about 5,500 compounds went through this assay and about 2,000 (36%) were called active. Another 18% or so got no clear call; they are omitted. Rule as the data show it: active = normalized growth mostly below about 0.91 (no sharp cut-off); inconclusive = no clear call, values can overlap the other calls; inactive = mostly above about 0.92. The list shows a part of the results.

Assay: chemical genetic growth profiling, strain panel (AID 1159580);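 also: tested at 20 µM; growth read once vehicle control cultures reached saturation at 30 °C; 1 = growth at the plate median or of vehicle wells; lower values mean less growth of the strain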
Conditions: S. cerevisiae deletion strains, growth OD

Measured: normalized growth

Nc1nc(/C(=C/CC(=O)O)C(=O)N[C@@H]2C(=O)N3C(C(=O)O)=CCS[C@H]23)cs1
inactive: locus YAL013W, strain DEP1, stronger effect = lower value 0.991 | locus YAL021C, strain ccr4, stronger effect = lower value 1.01 | locus YAL026C, strain drs2, stronger effect = lower value 1.01 | locus YAL030W, strain snc1, stronger effect = lower value 1.02 | locus YBL061C, strain skt5, stronger effect = lower value 1 | locus YBR009C, strain hhf1, stronger effect = lower value 1.02 | locus YBR021W, strain FUR4, stronger effect = lower value 0.982 | locus YBR023C, strain chs3, stronger effect = lower value 1.01 | locus YBR171W, strain sec66, stronger effect = lower value 1.04 | locus YBR229C, strain ROT2, stronger effect = lower value 0.971 | locus YBR231C, strain swc5, stronger effect = lower value 1.01 | locus YBR279W, strain paf1, stronger effect = lower value 1 | locus YCL011C, strain gbp2, stronger effect = lower value 1 | locus YCL016C, strain dcc1, stronger effect = lower value 0.99 | locus YCL029C, strain bik1, stronger effect = lower value 0.988 | locus YCL061C, strain MRC1, stronger effect = lower value 1.01 | locus YCL069W, strain vba3, stronger effect = lower value 1 | locus YCR088W, strain abp1, stronger effect = lower value 1.01 | locus YDL005C, strain med2, stronger effect = lower value 1.01 | locus YDL035C, strain GPR1, stronger effect = lower value 1.01 | locus YDL040C, strain nat1, stronger effect = lower value 0.997 | locus YDL074C, strain BRE1, stronger effect = lower value 1.02 | locus YDL101C, strain DUN1, stronger effect = lower value 0.989 | locus YDL134C, strain PPH21, stronger effect = lower value 0.988 | locus YDL185W, strain tfp1, stronger effect = lower value 0.99 | locus YDL192W, strain arf1, stronger effect = lower value 0.983 | locus YDR001C, strain nth1, stronger effect = lower value 1.02 | locus YDR069C, strain doa4, stronger effect = lower value 1.01 | locus YDR101C, strain arx1, stronger effect = lower value 0.99 | locus YDR137W, strain rgp1, stronger effect = lower value 1.01 | locus YDR150W, strain NUM1, stronger effect = lower value 0.998 | locus YDR159W, strain sac3, stronger effect = lower value 1.02 | locus YDR162C, strain NBP2, stronger effect = lower value 1 | locus YDR195W, strain ref2 1.01 | locus YDR297W, strain sur2, stronger effect = lower value 1.01 | locus YDR318W, strain mcm21, stronger effect = lower value 0.996 | locus YDR334W, strain swr1, stronger effect = lower value 0.993 | locus YDR335W, strain msn5, stronger effect = lower value 1.01 | locus YDR388W, stronger effect = lower value 0.992 | locus YDR392W, strain spt3, stronger effect = lower value 1.01 | locus YDR502C, strain sam2, stronger effect = lower value 0.992 | locus YEL003W, strain gim4, stronger effect = lower value 1.01 | locus YEL037C, strain rad23, stronger effect = lower value 1 | locus YEL061C, strain CIN8 (second series), stronger effect = lower value 1 | locus YEL061C, strain CIN8, stronger effect = lower value 0.995 | locus YER015W, strain faa2, stronger effect = lower value 1 | locus YER016W, strain bim1, stronger effect = lower value 0.998 | locus YER110C, stronger effect = lower value 0.978 | locus YER111C, strain swi4, stronger effect = lower value 1.01 | locus YER155C, strain BEM2 (second series), stronger effect = lower value 1.03 | locus YER155C, strain BEM2, stronger effect = lower value 1.04 | locus YER167W, strain BCK2, stronger effect = lower value 0.985 | locus YFR010W, strain ubp6, stronger effect = lower value 1 | locus YGL078C, strain dbp3, stronger effect = lower value 0.995 | locus YGL086W, strain mad1, stronger effect = lower value 0.991 | locus YGL167C, strain pmr1, stronger effect = lower value 1 | locus YGL173C, strain kem1, stronger effect = lower value 1.02 | locus YGL227W, strain vid30, stronger effect = lower value 1.01 | locus YGL240W, strain doc1, stronger effect = lower value 1.01 | locus YGL248W, strain PDE1, stronger effect = lower value 0.978 | locus YGL253W, strain hxk2, stronger effect = lower value 1 | locus YGR078C, strain PAC10, stronger effect = lower value 1.03 | locus YGR135W, strain pre9, stronger effect = lower value 0.991 | locus YGR229C, strain SMI1, stronger effect = lower value 0.935 | locus YGR252W, strain gcn5, stronger effect = lower value 1.04 | locus YHR013C, strain ard1, stronger effect = lower value 0.997 | locus YHR027C, strain rpn1, stronger effect = lower value 1.01 | locus YHR030C, strain SLT2, stronger effect = lower value 0.99 and 0.989 | locus YHR079C, strain IRE1 (second series), stronger effect = lower value 0.998 | locus YHR079C, strain IRE1, stronger effect = lower value 0.974 | locus YHR094C, strain hxt1, stronger effect = lower value 0.99 | locus YHR129C, strain ARP1, stronger effect = lower value 0.989 | locus YHR142W, strain chs7, stronger effect = lower value 1.02 | locus YHR200W, strain rpn10, stronger effect = lower value 0.992 | locus YIL066C, strain RNR3, stronger effect = lower value 0.993 | locus YIL073C, strain SPO22, stronger effect = lower value 1.03 | locus YIL125W, strain kgd1, stronger effect = lower value 0.994 | locus YIR030C, strain dcg1, stronger effect = lower value 0.987 | locus YJL092W, strain hpr5, stronger effect = lower value 1 | locus YJL095W, strain BCK1 (second series), stronger effect = lower value 1.01 | locus YJL095W, strain BCK1, stronger effect = lower value 0.997 and 1.01 | locus YJL115W, strain asf1, stronger effect = lower value 1.03 | locus YJL129C, strain trk1, stronger effect = lower value 1.01 | locus YJL134W, strain LCB3, stronger effect = lower value 0.993 | locus YJL154C, strain vps35, stronger effect = lower value 1.01 | locus YJL164C, strain tpk1, stronger effect = lower value 0.988 | locus YJL166W, strain qcr8, stronger effect = lower value 1.02 | locus YJL168C, strain set2, stronger effect = lower value 0.99 | locus YJL187C, strain SWE1 (second series), stronger effect = lower value 0.989 | locus YJL187C, strain SWE1, stronger effect = lower value 1.01 | locus YJR043C, strain POL32, stronger effect = lower value 0.981 | locus YJR066W, strain TOR1, stronger effect = lower value 0.949
